# According to PubChem BioAssay AID1211 (NMMLSC, 2008):
# Active and inactive are the calls of the source. The rule behind the calls is not given here.
# Target: Estrogen receptor (Homo sapiens) (UniProt P03372)
# Experiment: displacement of fluorescent estrogen from ERalpha – cell-based, Cos7 ERalpha-GFP, flow cytometry, primary screen (AID 1211);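 note: 0% = DMSO vehicle wells and 100% = no E2-Alexa633 signal left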
# Settings: fluorescent ligand competition, stronger effect = higher value
# Estrogen receptor (Homo sapiens), sequence (P03372 whole entry, looked up): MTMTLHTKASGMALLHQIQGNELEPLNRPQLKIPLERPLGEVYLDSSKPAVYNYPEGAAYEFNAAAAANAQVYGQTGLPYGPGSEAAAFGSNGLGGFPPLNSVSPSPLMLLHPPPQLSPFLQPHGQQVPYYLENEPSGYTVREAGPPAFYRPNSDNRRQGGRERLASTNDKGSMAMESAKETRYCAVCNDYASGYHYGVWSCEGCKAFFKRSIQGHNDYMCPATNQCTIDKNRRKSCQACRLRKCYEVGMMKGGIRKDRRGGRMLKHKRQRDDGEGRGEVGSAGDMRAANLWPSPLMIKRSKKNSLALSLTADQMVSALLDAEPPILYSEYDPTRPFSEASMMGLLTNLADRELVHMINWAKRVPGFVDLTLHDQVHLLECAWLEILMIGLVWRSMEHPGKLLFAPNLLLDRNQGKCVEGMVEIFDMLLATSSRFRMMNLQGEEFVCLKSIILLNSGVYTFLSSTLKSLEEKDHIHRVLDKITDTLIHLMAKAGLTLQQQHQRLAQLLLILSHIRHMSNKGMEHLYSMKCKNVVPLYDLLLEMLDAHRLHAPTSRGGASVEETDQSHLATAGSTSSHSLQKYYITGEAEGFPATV
SMILES,inhibition of ligand binding (at 10 µM),"inhibition of ligand binding (binding inhibition, at 0.1 µM)"
O=C(C1c2ccccc2C(=O)N2CCc3ccccc3C12)N1CCN(Cc2ccccc2)CC1 (stereo unspecified),41% (inactive),12%
Oc1ccc(-c2nccc(-c3cccs3)n2)cc1,40% (inactive),28%
Cn1c(SCC(=O)Nc2sccc2C#N)nnc1-c1ccccc1,17% (inactive),24%
O=C(Cc1cccs1)Nc1nncs1,33% (inactive),13%
Nc1ccc(-c2nc3ccc(C(=O)O)cc3s2)cc1,0% (inactive),42%
Cc1c(C(=O)OCc2ccccc2)[nH]c2c1C(=O)CC(c1ccco1)C2 (stereo unspecified),37% (inactive),24%
Oc1ccc(-c2nc(-c3ccc(O)c(O)c3)cs2)cc1,68% (active),39%
CC(Oc1ccc(Cl)cc1Cl)C(=O)Nc1ccc2oc(-c3ccncc3)nc2c1 (stereo unspecified),48% (inactive),40%
COc1ccc(C2CC(c3ccccc3)=NN2c2ccc(N)cc2)cc1 (stereo unspecified),19% (inactive),47%
COc1cc(CCC(=O)OCC(=O)Nc2ncc(Cl)cc2Cl)cc(OC)c1OC,3% (inactive),27%
COc1ccc(-c2ccc(-c3noc(-c4cccs4)n3)c(OC)n2)cc1,24% (inactive),54%
O=C(CSc1nnc(SCC(=O)c2ccco2)s1)c1ccco1,14% (inactive),28%
Cn1c(-c2ccc3nc(N)sc3c2)nc2cc(N)ccc21,36% (inactive),37%
O=C(Cc1coc2cc3c(cc12)CCC3)OCc1cc(=O)n2c(n1)sc1ccccc12,31% (inactive),9%
O=C1C2CC=C(Cl)CC2C(=O)N1CCCCCCN1C(=O)C2CC=C(Cl)CC2C1=O (stereo unspecified),36% (inactive),34%
CCCc1cc(-n2ccnc2)n2c(nc3ccccc32)c1C#N,14% (inactive),50%
O=C(Cn1c(=O)n(Cc2ccco2)c(=O)c2c3c(sc21)CCCCC3)Nc1ccccc1,51% (inactive),39%
COc1ccc(C2Nc3ccccc3C(=O)N2Cc2ccccc2)cc1Cn1nnc2ccccc21 (stereo unspecified),54% (inactive),19%
O=C(Cc1cn2ccsc2n1)OCc1nc2ccccc2s1,26% (inactive),18%
COC(=O)c1cc(-c2c(C)oc3cc(O)ccc3c2=O)c(C)o1,32% (inactive),50%
COc1ccc(C2CC(c3c(-c4ccccc4)c4cc(Cl)ccc4[nH]c3=O)=NN2S(C)(=O)=O)cc1OC (stereo unspecified),29% (inactive),37%

SMILES,inhibition of ligand binding (at 10 µM),"inhibition of ligand binding (binding inhibition, at 0.1 µM)"
C/C=C(/C(=C/C)c1ccc(O)cc1)c1ccc(O)cc1,76% (active),87%
Cc1snc2sc(C(=O)c3ccc(Br)cc3)c(N)c12,48% (inactive),29%
CCOc1ccccc1N1CSC2=C(C#N)C(c3c(OC)ccc4ccccc34)CC(=O)N2C1 (stereo unspecified),19% (inactive),17%
Cc1ccc(-n2nnnc2SCC(=O)Nc2cccc(NC(=O)c3ccco3)c2)cc1C,46% (inactive),7%
Cc1cccc2cc(C(c3nnnn3C(C)(C)C)N(Cc3ccco3)CC3CCCO3)c(=O)[nH]c12 (stereo unspecified),31% (inactive),7%
O=C(CCCn1c(=S)[nH]c2cc3c(cc2c1=O)OCO3)N1CCN(c2ccc(Cl)cc2)CC1,30% (inactive),27%
Nc1ccc(-c2nc3ccc([N+](=O)[O-])cc3[nH]2)cc1,36% (active),82%
CC(=O)Nc1ccc2[nH]c(C)cc(=O)c2c1,27% (inactive),19%
Oc1ccc(-c2cn3cc(C(F)(F)F)ccc3n2)cc1,29% (inactive),7%
CC(=O)Nc1nonc1-c1nc2ccccc2n1N(C(C)=O)C(C)=O,44% (inactive),59%
COc1ccc(C2Nc3ccccc3C(=O)N2c2ccccc2)cc1CSc1ccccn1 (stereo unspecified),44% (inactive),17%
CCOc1ccc(C2C3=C(Nc4nc(N)[nH]c(=O)c42)c2ccccc2C3=O)cc1 (stereo unspecified),50% (inactive),26%
C[C@]12CC[C@@H]3c4ccc(O[C@@H]5O[C@H](C(=O)O)[C@@H](O)[C@H](O)[C@H]5O)cc4CC[C@H]3[C@@H]1C[C@@H](O)[C@@H]2O,72% (active),40%
Cc1ccc(C)c(SCC(=O)OCC(=O)c2ccco2)c1,0% (inactive),28%
COc1ccc(C2Nc3ccccc3C(=O)N2c2ccc(C)cc2)cc1COc1ccccn1 (stereo unspecified),27% (inactive),11%
CCN(CC)c1ccc2c(c1)oc(=O)c1c(Cl)cc(=O)oc12,23% (inactive),4%
Cc1ccc(S(=O)(=O)Cc2ccc(C(=O)N3CCN(Cc4ccccc4)CC3)o2)cc1,25% (inactive),9%
Cc1ccc(-c2nnc(-c3ccc(NC(=O)c4ccco4)cc3)o2)cc1,0% (inactive),8%
COc1ccc(-c2nnc(SCC(=O)/C(C#N)=C(\C)N)o2)cc1,40% (inactive),16%
O=C(Nc1nc(-c2nc3ccccc3s2)cs1)C1COc2ccccc2O1 (stereo unspecified),33% (inactive),11%
CN(C)S(=O)(=O)N(CC(=O)N(Cc1ccccc1)Cc1ccccc1)c1ccccc1,23% (inactive),24%

SMILES,inhibition of ligand binding (at 10 µM),"inhibition of ligand binding (binding inhibition, at 0.1 µM)"
O=C(Nc1nccs1)c1nc(-c2ccccc2)n(-c2ccccc2)n1,27% (inactive),36%
Cc1oc2c(C)c(O)ccc2c(=O)c1-c1ccc2ccccc2n1,20% (active),70%
Cc1ccc(NC(=O)CN2C(=O)S/C(=C/c3ccc(-c4cc(C(=O)O)ccc4C)o3)C2=O)cc1C,50% (inactive),39%
Oc1ccc(/C=C/c2nc(-c3ccccc3O)n(-c3ccccc3)n2)cc1,11% (inactive),58%
N=C1C(c2nc3ccccc3[nH]2)=C(O)CN1c1ccc(CC(=O)O)cc1,45% (active),96%
C/C(N)=C(/C#N)C(=O)CSc1nnc(Cc2ccccc2F)n1N,0% (inactive),3%
COc1ccc(C(N)CCc2ccc(C)o2)cc1 (stereo unspecified),30% (inactive),39%
COc1cc(C=C(c2nc3ccccc3s2)c2nc3ccccc3s2)ccc1O,31% (inactive),35%
O=c1cc(CSc2nnc(-c3cccs3)n2Cc2ccccc2)nc2sc3ccccc3n12,49% (inactive),28%
Cc1cc(C2(c3ccc(O)c(C)c3)OC(=O)c3ccccc32)ccc1O,49% (inactive),11%
COc1ccc(NC(=O)CN(c2ccccc2)S(=O)(=O)N(C)C)cc1OC,16% (inactive),16%
CCc1ccc2c(c1)[C@H]1OCC[C@H]1[C@@H](c1cccs1)N2,0% (inactive),21%
COc1ccc(-c2nnc(-c3cc4c(ccc5ccccc54)oc3=O)o2)cc1,58% (inactive),35%
Cc1oc2cc(O)ccc2c(=O)c1Oc1ccccc1,58% (active),93%
CC(O)C1CCC2C3CC[C@H]4CC(O)CCC4(C)C3CC3(OCCO3)C12C (stereo partly specified),33% (inactive),1%
O=C1c2ccccc2C(=O)N1CCCc1nc2ccccc2c(=O)n1CCCn1ccnc1,36% (inactive),23%
Cc1ccc2nc(/C(C#N)=C\c3ccc(N4CCCCC4)c([N+](=O)[O-])c3)[nH]c2c1,55% (inactive),25%
C[C@]12CC[C@@H]3c4ccc(O)cc4C(=O)C[C@H]3[C@@H]1CC[C@@H]2O,78% (active),88%
Cc1cc(C(=O)CSc2nnc(-c3ccccc3F)o2)c(C)n1Cc1cccs1,69% (active),16%
Nc1ccc2nc(-c3cc(Cl)c(N)c(Cl)c3)[nH]c2c1,18% (inactive),6%
Cc1ccccc1NC(=O)CSc1nnc(-c2ccco2)c(-c2ccco2)n1,47% (active),66%

SMILES,inhibition of ligand binding (at 10 µM),"inhibition of ligand binding (binding inhibition, at 0.1 µM)"
CN(/N=C/c1cccnc1)c1cnn(-c2ccc(F)c(Cl)c2)c(=O)c1Cl,24% (inactive),15%
CCCSC1=N/C(=C\C=C\c2ccco2)C(=O)S1,0% (inactive),31%
Cc1ccc(-n2c(=O)c(C#N)cc3c(=O)n4cccc(C)c4nc32)cc1,53% (inactive),32%
Cc1cnc(C(=O)OCC(=O)c2csc(N3CCCCC3)n2)cn1,17% (inactive),63%
O=c1oc2c(O)c(O)cc3c(=O)oc4c(O)c(O)cc1c4c23,0% (inactive),4%
CCn1c(SCC(=O)c2ccc(O)c(O)c2)nnc1-c1ccccc1OC,54% (inactive),16%
COc1ccc(Cl)cc1NC(=O)c1ocnc1C,21% (inactive),3%
CC(=O)c1ccc2c(c1)C1C=CCC1C(C(=O)O)N2 (stereo unspecified),42% (inactive),39%
CCOC(=O)c1cc2c(c(CSc3nc4ccccc4c(=O)n3Cc3ccco3)c1)OCOC2,46% (inactive),18%
COc1ccc(C2Nc3ccccc3C(=O)N2c2ccc(Cl)cc2)cc1Cn1cc([N+](=O)[O-])cn1 (stereo unspecified),29% (inactive),49%
COc1ccc2c(c1)[nH]c1c(=O)n(N)cnc12,55% (inactive),20%
N#CC(C(=O)Nc1ccc(Cl)cc1)=C1Nc2ccccc2N1,48% (inactive),21%
Cc1nc2ccc(C(=O)O)cc2[nH]1,55% (inactive),52%
CCOC(=O)c1sc(NC(=O)c2ccc3ncsc3c2)nc1C,33% (inactive),36%
Nc1ccc(/C=C/C(=O)c2ccco2)cc1,9% (inactive),11%
C/C(N)=C(/C#N)C(=O)CSc1nnc(COc2ccccc2Cl)o1,20% (inactive),8%
O=C(NCc1ccco1)c1cc2cc3ccc(Cl)cc3nc2o1,49% (inactive),30%
O=C(Cc1cccs1)Nc1ccc(S(=O)(=O)Nc2ncccn2)cc1,15% (active),87%
COc1ccc2c(c1)C1C=CCC1C(c1cc3c(cc1Br)OCO3)N2 (stereo unspecified),0% (inactive),10%
C[C@@H]1O[C@@H](Oc2c(-c3cc(O)c(O)c(O)c3)oc3cc(O)cc(O)c3c2=O)[C@H](O)[C@H](O)[C@H]1O,52% (inactive),26%
